Compound activity: PubChem BioAssay, National Center for Advancing Translational Sciences (NCATS)
Rows were chosen to be rich in hits. Some 19% of all compounds tested hit in one or more screens of this group.
Pf growth 96h: P. falciparum growth inhibition at 96 hours. P. falciparum luciferase reporter growth, 96 h. Potency, µM (highest dose often 28.7 µM), without a hit: top-dose activity change, negative = inhibition, hits mostly inhibitors. hit rate 6.9% among 320,000. AID 504834; also: potency is read from the fitted curve at half-maximal effect; % is scaled to controls: 0 for no effect and ±100 for the full control effect
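P. falciparum expressing integrated firefly luciferase grown in erythrocytes (2% hematocrit, 0.05% parasitemia final) with compounds for 96 hours at 37 C, 5% CO2. Growth inhibition read as loss of luminescence after adding luciferase detection reagent.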
AMA1-RON2 inh: disrupts binding of P. falciparum AMA1 to RON2; AlphaScreen AMA1-biotinylated RON2 peptide binding; Potency, µM (doses to about 58.2 µM), without a hit: at the highest dose activity change, negative = inhibition, hits mostly inhibitors; hit rate 0.2% among 360,000; AID 720542;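 also: potency is read from the fitted curve at half-maximal effect; 0% = vehicle wells and -100% = peptide control; nearly all actives have a fitted effect of over 45% in size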
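AMA1 (3D7) with his tag at 25 nM final met compounds first, then biotinylated RON2 peptide at 25 nM; detection used donor plus acceptor beads, 10 µg/mL apiece, read by AlphaScreen after 30 min at room temperature.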
SARS PLP yeast: blocks SARS-CoV papain-like protease in a yeast assay | AID 485353 | Potency, µM (titrated, usually from 32.9 µM), for inactives: at the highest dose activity, positive = growth rescue, usual class: activators | hit rate 0.19% among 330,000 | S. cerevisiae expressing SARS-CoV PLpro, growth rescue; calls by dose curve; also: potency is read from the fitted curve at half-maximal effect; 0% is about no effect; nearly all actives have a fitted effect of over 55% in size
Cycloheximide cs: affects cycloheximide protein synthesis inhibition readout, counter-screen; cell reporter, cycloheximide protein synthesis inhibition counterscreen; max response, %; hit rate 12% among 300,000; in the data active = max response mostly above about 13%, no sharp cut-off; inactive = mostly below about 14%; also: read at 38.3 µM for the half of the compounds with a filed dose; 0% is about no effect
Pf growth 48h: inhibits P. falciparum growth in the first generation, 48 h; hit rate 5.9% among 310,000; P. falciparum luciferase growth in erythrocytes, 48 h; Potency, µM (titrated, usually from 28.7 µM), for inactives: at the highest dose activity change, negative = inhibition, most hits filed as inhibitors; also: potency is read from the fitted curve at half-maximal effect; % is scaled to controls: 0 for no effect and ±100 for the full control effect
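Luciferase-expressing parasites in RBCs, 2% Hct / 0.1% parasitemia final; RPMI 1640 + 0.5% Albumax; 37 C, 5% CO2, one generation; luminescence read-out, lower signal = inhibition.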
Shiga toxin inh: Shiga toxin inhibition; AID 2315; inhibition, % at 38.7 µM; hit rate 9.2% among 290,000; Vero cells, Shiga toxin protein synthesis inhibition reporter; in the data active = inhibition mostly above about 28%, no sharp cut-off; inactive = mostly below about 43%; also: 0% is about no effect
Numbers without * were called inactive; u = inconclusive; x = not tested or not shown; + = active, no number; [ ] = remark or other dose. Unless noted, calls follow the shape of the dose curve; as a rule, active = well fitted curve in the direction sought with a large enough effect; inconclusive = small, poorly fitted or top-dose-only effect, or another doubt; inactive = no such curve, though single readings can be large; an effect the other way counts as inactive or inconclusive.

SMILES | Pf growth 96h | AMA1-RON2 inh | SARS PLP yeast | Cycloheximide cs | Pf growth 48h | Shiga toxin inh
S=C(NCc1cccs1)NCC1CCCO1 (stereo not drawn) | -45%[5.75 µM] | -10% | 0% | -1 | 6%[5.75 µM] | 13
COc1ccc(C(=O)N2CCCCC2c2cc(C(=O)NCc3ccc(Cl)c(Cl)c3)no2)cc1 (stereo not drawn) | x | 12% | x | x | x | x
CC(C)CC1Nc2ncnc(N3CCCCC3)c2N(Cc2ccccc2)C1=O (stereo not drawn) | u | -5% | 3% | x | 12µM* | x
CN(CC1COc2ccccc2O1)C(=O)c1cc(COc2c(F)cccc2F)on1 (stereo not drawn) | u | -2% | -10% | 6 | 9% | 13
Nc1nc(SCc2ccc3c(c2)OCO3)n[nH]1 | 29% | -15% | x | 21 | 12% | 12
Cc1cccc(C)c1CC(=O)N1CCOCC1 | u | 7% | -1% | -5 | -15% | -6
Cn1c(NNC(=O)C(c2ccccc2)c2ccccc2)cc(=O)n(C)c1=O | 5% | 15% | 1% | -2 | 3% | -13
O=C1CC(C(=O)Nc2cccc3ccccc23)C2(CCCC2)O1 (stereo not drawn) | 1.5µM* | -8% | -9% | 10 | 22% | 12
COc1ccc(C(=O)COc2ccc(F)cc2)c(O)c1 | 118% | -2% | 2% | 29* | 33% | 69*
CCS(=O)(=O)N1Cc2ccccc2CC1C(=O)Nc1ccccc1OC (stereo not drawn) | u | 8% | 0% | 9 | u | 12
c1ccc(CCSc2nccn2-c2ccccc2)cc1 | 423% | u | 15% | 52* | 130% | 120*
O=C(N[C@@H](Cc1ccccc1)c1nc2ccccc2[nH]1)c1cc([N+](=O)[O-])ccc1Cl | u | -1% | 14% | -1 | 15µM* | 10
CCc1ccc2nc(NC(=O)CCCc3cccs3)sc2c1 | -5% | 4% | 14% | 33* | x | 49*
CC1CCCN(C(=O)c2cccc(S(=O)(=O)N3CCCC3)c2)C1 (stereo not drawn) | -3% | 4% | 10% | x | 19% | x
CN(C)S(=O)(=O)N1CCN(c2ccc([N+](=O)[O-])c(NC3CC3)c2)CC1 | u | -28% | -1% | -2 | 4.1µM* | -16
CCN(CC)C(=O)c1sc(NC(=O)C(Sc2ccccc2)c2ccccc2)c(C(=O)OC(C)C)c1C (stereo not drawn) | 0.41µM* | -1% | -3% | 17 | x | -11
O=C(C1=C[C@@H](C2CCCCC2)C[C@@H](OCc2ccc(CO)cc2)O1)N1CCN(Cc2ccccc2)CC1 | 4.1µM* | u | -4% | -1 | 4.1µM* | -3
COc1ccc(-c2cnc3c(NC(C)=O)cc(-c4ccc(S(C)(=O)=O)cc4)cn23)cc1OC | x | 4% | x | x | x | x
CCN(Cc1nc(-c2ccc(OC)c(OC)c2)no1)C(=O)c1ccc2c(c1)OCO2 | u | 0% | -16% | -2 | 10% | -9
CSc1nc(N)nc(SC2C=CCCC2)c1C#N (stereo not drawn) | -1% | -1% | 9% | 26* | -29% | 60
CN(Cc1ccon1)C(=O)C1CCN(C2CCN(CCCc3ccccc3)CC2)CC1 | 42% | 4% | 0% | 1 | u | -17
CC(C)c1ccc(NC(=O)c2ccc3c(c2)C(=O)N(Cc2cccnc2)C3=O)cc1 | -1% | 1% | -1% | -4 | 11% | -13
O=C(Nc1ccc(N2CCOCC2)c(Cl)c1)c1ccc(-n2cnnc2)cc1 | u | 3% | 3% | -4 | 3% | -6
COc1cc(/C=C2\N=C3CCCCCN3C2=O)ccc1O | x | -3% | 0% | 30* | 8% | 114*
CC(C)(C)CC(=O)Nc1ccc(Nc2ccccc2)cc1 | 147% | -17% | -3% | 23* | 49% | 47*
CC(=O)CSc1nnc(-c2ccc3c(c2)OCO3)o1 | u | -1% | -1% | 20* | 273% | 36*
CN(CC(=O)Nc1cccc(F)c1)CC(=O)NC(c1ccccc1)c1ccccc1 | u | 7% | -3% | x | 12µM* | x
